# A number with no mark means an inactive call. Activity calls are given as the source filed them. Rule as the data show it: active = remaining activity below about 50%; inactive = the rest.
# Target: Phospholipase D1 (Homo sapiens) (UniProt Q13393)
# Assay: cellular phospholipase D1 activity inhibition – Calu-1 cells, single concentration (AID 602144);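 also: tested at 200 nM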
# Settings: cellular PLD1 activity, hits give low values
# Phospholipase D1 (Homo sapiens), sequence (Q13393 whole entry, looked up): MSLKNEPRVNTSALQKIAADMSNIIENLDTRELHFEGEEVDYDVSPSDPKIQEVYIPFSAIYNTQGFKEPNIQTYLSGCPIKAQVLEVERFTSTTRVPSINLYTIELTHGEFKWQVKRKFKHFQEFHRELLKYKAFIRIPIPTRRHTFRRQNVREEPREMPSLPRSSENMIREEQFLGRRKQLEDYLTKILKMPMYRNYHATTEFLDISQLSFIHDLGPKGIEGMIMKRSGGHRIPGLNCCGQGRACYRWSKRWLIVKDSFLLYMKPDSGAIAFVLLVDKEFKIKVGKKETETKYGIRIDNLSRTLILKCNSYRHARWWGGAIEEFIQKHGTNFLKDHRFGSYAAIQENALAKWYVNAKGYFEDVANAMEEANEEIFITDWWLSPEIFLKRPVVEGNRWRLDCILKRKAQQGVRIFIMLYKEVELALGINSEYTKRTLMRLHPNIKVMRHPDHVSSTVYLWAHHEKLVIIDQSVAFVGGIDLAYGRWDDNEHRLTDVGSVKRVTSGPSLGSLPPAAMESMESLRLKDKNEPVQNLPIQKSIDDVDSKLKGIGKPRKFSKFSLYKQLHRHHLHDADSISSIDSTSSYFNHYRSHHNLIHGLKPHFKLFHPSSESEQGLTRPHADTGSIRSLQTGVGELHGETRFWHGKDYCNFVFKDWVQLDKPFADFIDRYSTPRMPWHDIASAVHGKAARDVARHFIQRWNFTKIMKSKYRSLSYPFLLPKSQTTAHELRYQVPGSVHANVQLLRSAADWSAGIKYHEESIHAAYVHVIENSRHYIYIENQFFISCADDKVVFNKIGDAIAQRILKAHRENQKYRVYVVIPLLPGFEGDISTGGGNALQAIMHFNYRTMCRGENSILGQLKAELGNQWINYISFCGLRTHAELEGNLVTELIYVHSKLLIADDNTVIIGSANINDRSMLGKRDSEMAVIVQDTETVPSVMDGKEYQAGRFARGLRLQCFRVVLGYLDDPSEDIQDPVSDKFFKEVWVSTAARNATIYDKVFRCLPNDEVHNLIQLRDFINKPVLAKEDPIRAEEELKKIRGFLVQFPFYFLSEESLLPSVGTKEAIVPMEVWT
# Phospholipase D1 (Homo sapiens), sequence (Q13393 whole entry, looked up): as above
row,Compound,remaining activity
1,CCC(=O)N[C@@H](C)CN1CCC2(CC1)C(=O)NCN2c1ccccc1,93.3%
2,CC(C)[C@@H](CN1CCC2(CC1)C(=O)NCN2c1ccccc1)NC(=O)c1cc2ccccc2[nH]1,1.51% (active)
3,C[C@@H](CN1CCC2(CC1)C(=O)NCN2c1ccc(F)c(F)c1)NC(=O)c1cc2ccccc2[nH]1,0% (active)
4,CCOC(=O)CCN1CCC2(CC1)C(=O)NCN2c1ccccc1,83.2%
5,CC(C)[C@@H](CN1CCC2(CC1)C(=O)NCN2c1ccccc1)NC(=O)c1ccc2ccccc2c1,20.7% (active)
6,CCCCCC(=O)NCCN1CCC2(CC1)C(=O)NCN2c1cccc(F)c1,109%
7,O=C(NCCN1CCC2(CC1)C(=O)NCN2c1ccccc1)c1ncc(F)cc1F,125%
8,C[C@@H](CN1CCC2(CC1)C(=O)N(Cc1ccccc1)c1ccccc12)NC(=O)c1ccc2ccccc2c1,90.4%
9,COc1cc(C(=O)NCCN2CCC3(CC2)C(=O)NCN3c2ccccc2)ccc1N,103%
10,C[C@@H](CN1CCC2(CC1)C(=O)NCN2c1ccccc1)NC(=O)[C@@H]1C[C@H]1c1ccccc1,70.5%
11,C[C@@H](CN1CCC2(CC1)C(=O)NCN2c1ccc(F)c(F)c1)NC(=O)c1ccc(Cl)cc1,6.51% (active)
12,CN1CN(c2ccccc2)C2(CCN(CCNC(=O)c3ccc4ccccc4c3)CC2)C1=O,97.9%
13,CC(C)(C)C(=O)NCCN1CCC2(CC1)C(=O)NCN2c1cccc(F)c1,71.8%

# Source: PubChem BioAssay AID602144 (Vanderbilt Specialized Chemistry Center, 2011)
